Out of some 220,000 compounds screened, about 2,000 (0.91%) were called active. Another 2% or so got no clear call; they are omitted. Rule as the data show it: inconclusive = inhibition above about 80% without an active follow-up result; inactive = below that; test concentration not stated here. A selection follows. Entries with a potency or affinity are not part of this list.

The assay is described as follows: M. tuberculosis H37Rv growth inhibitors, H37Rv strain (AID 1626).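 Also: bacteria incubated seven days before Alamar blue readout; 0% = bacteria only wells and 100% = bacteria with antibiotic wells.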 Particulars: stronger effect = higher value, concentration not given here.
For `COc1ccccc1CN1C[C@@H]2C[C@@H](c3cccc(C)c3)N3CCC[C@@]23C1=O`, the inhibition was 4.89% (inactive).
For the molecule `CCN(CC)S(=O)(=O)c1ccc(N/N=C(\C)c2ccc3c(c2)OCO3)c([N+](=O)[O-])c1`, the inhibition was 2.18% (inactive).
Next, `NC(=O)N/N=C/c1coc2ccc(O)cc2c1=O`: -3.42% (inactive); `Cc1ccnc(NC(=O)c2ccc([N+](=O)[O-])o2)c1`: 5.02% (inactive); `Cc1cc(C)nc(NC(=O)c2ccc([N+](=O)[O-])o2)n1`: -5.31% (inactive).
For `NS(=O)(=O)c1ccc(O)c(NC(=O)c2ccc([N+](=O)[O-])o2)c1`, the inhibition is -1.93% (inactive).
With `Cc1cccc(NC(=O)c2ccc([N+](=O)[O-])o2)n1`, the inhibition is 3.18% (inactive).
Next, `Cc1cccnc1NC(=O)c1ccc([N+](=O)[O-])o1`: 2.32% (inactive); `O=C(Nc1ncccn1)c1ccc([N+](=O)[O-])o1`: 0.82% (inactive); `C=CCNC(=O)c1ccc2c(c1)S(=O)(=O)c1ccccc1C2=O`: -9.32% (inactive).
As for `COc1cc(C(=O)N2CCN(c3ccccc3)CC2)c([N+](=O)[O-])cc1OC`, the inhibition is 3.88% (inactive).
For `CN(C)c1ccc(CC(=O)c2nc3ccccc3s2)cc1`, the inhibition is -5.99% (inactive).
Turning to `CCCSc1nnc(NC(=O)Nc2ccc(F)cc2)s1`, the inhibition was 17% (inactive).
Next, `O=C(NCC1CCCN(Cc2cccc(C(F)(F)F)c2)C1)c1ccc(F)cc1` (stereo unspecified): -2.43% (inactive); `Cn1cc(/C=C(\C#N)C(=O)Nc2ncc(Cc3ccc(Cl)cc3)s2)c2ccccc21`: 1.97% (inactive).
For `Cn1cc(/C=C(\C#N)C(=O)Nc2ncc(Cc3cccc(Cl)c3)s2)c2ccccc21`, the inhibition is 4.07% (inactive).
Regarding `COC(C/C=C/[C@H](O)[C@H](C)OCc1ccccc1)OC`, the inhibition is -0.67% (inactive).
As to `O=[N+]([O-])c1ccc(N=Nc2ccc(O)cc2O)cc1`, the inhibition was 5.58% (inactive).
Then `O=c1[nH]c(O)c(N=Nc2ccc([N+](=O)[O-])cc2)c(=O)[nH]1`, with -0.55% (inactive); and `COC(=O)CCC(=O)N1CCc2cc(S(=O)(=O)N3CCN(c4ccccc4Cl)CC3)ccc21`, with 3.32% (inactive); and `CN(C)c1ccc(C(=S)N2CCCCC2)cc1Br`, with 6.15% (inactive).
Turning to `Cc1ccc(CN=c2c([N+](=O)[O-])nn(-c3cccc(C)c3)n2O)cc1`, the inhibition was -1.44% (inactive).
Then `Cc1cc(C)cc(N=c2c([N+](=O)[O-])nn(-c3ccc(Cl)cc3)n2O)c1`, with 48.3% (inactive); and `O=[N+]([O-])c1nn(-c2cccc(Cl)c2)n(O)c1=NCc1cccnc1`, with 6.16% (inactive); and `Cc1cccc(N=c2c([N+](=O)[O-])nn(-c3ccc(Cl)cc3)n2O)c1`, with 36.6% (inactive).
For `O=C(CCC1CCCN(Cc2ccc3c(c2)OCCO3)C1)NCc1ccccc1F` (stereo unspecified), the inhibition was -11.3% (inactive).
`CCCNC(=O)NC(=O)CSc1ccc2c(c1)OCCO2`: the inhibition is 5.15% (inactive).
As for `O=C(Nc1cc(C(F)(F)F)ccc1Cl)C1CCN(c2nnc(-n3cccc3)s2)CC1`, the inhibition is -3.21% (inactive).
Next, `O=C(NCCCN1CCc2ccccc2C1)C1CCN(c2nnc(-n3cccc3)s2)CC1`: -4.77% (inactive).
Turning to `O=C(C1CCCN(c2nnc(-n3cccc3)s2)C1)N1CCN(c2ccccc2)CC1` (stereo unspecified), the inhibition was 63.1% (inactive).
As for `O=C(C1CCN(c2nnc(-n3cccc3)s2)CC1)N1CCOCC1`, the inhibition is 0.74% (inactive).
As for `COc1ccc(CN2C(=O)NC(=O)/C(=C\c3ccco3)C2=O)cc1`, the inhibition is -5.87% (inactive).
Regarding `O=C(O)c1cc([N+](=O)[O-])cc2c1nnn2O`, the inhibition is -1.94% (inactive).
Take `COc1ccc(N/C=C/C(=O)c2ccc(OC)c(OC)c2)cc1`: the inhibition is 47% (inactive).
With `COc1cccc(Oc2ccc(N/C=C/C(=O)C(C)(C)C)cc2)c1`, the inhibition was 1.22% (inactive).
Next, `COc1ccccc1Oc1ccc(N/C=C/C(=O)C(C)(C)C)cc1`: -4.81% (inactive).
For `CCOC(=O)c1ccc(NC(=O)Nc2ccc(OC)c(OC)c2)cc1`, the inhibition was -4.38% (inactive).
Next, `CCOc1ccccc1N/C=C/C(=O)C(C)(C)C`: 4.06% (inactive); `CCOC(=O)c1ccc(N/C=C\C(=O)c2cccc(OC)c2)cc1`: 94.8% (inactive).
Consider `COc1cc(C(=O)Nc2ccc3c(c2)OCCO3)ccc1OC(C)C`, for which the inhibition is -2.6% (inactive).
On to `Cc1ccc(N/C=C/C(=O)C(C)(C)C)c(O)c1`, for which the inhibition is -0.76% (inactive).
In the case of `COc1ccccc1N(C(=O)c1snc(C(N)=O)c1N)C(C(=O)NCCC(C)C)c1ccco1` (stereo unspecified), the inhibition is -1.7% (inactive).
Then `COc1ccc(C(=O)NC(=O)Nc2ncccc2C)cc1`, with -9.06% (inactive); and `O=C(N/N=C1\C(=O)c2cccc3cccc1c23)c1ccc(O)cc1`, with 20.7% (inactive).
For the molecule `N#C/C(=C\c1c(Cl)cccc1Cl)c1nn(-c2ccccc2)c(-n2cccc2)c1C#N`, the inhibition was -1.88% (inactive).
Next, `O=S(=O)(NCc1cccnc1)c1ccc(Cl)c(Cl)c1`: -0.1% (inactive).
Take `CCOC(=O)c1c(-c2ccccc2)csc1NC(=O)CSc1nncs1`: the inhibition was 4.86% (inactive).
Consider `CCN(CC)C(=O)C(=O)c1cccn1-c1cccc(Cl)c1C#N`, for which the inhibition was -4.03% (inactive).
Take `CC(=O)c1c(C)[nH]c(C(=O)NCCc2cccc(C)c2)c1C`: the inhibition was 3.77% (inactive).
Next, `CCn1c(COc2ccccc2)nc2ccccc21`: -0.43% (inactive); `O=C(Cc1csc(-c2ccccc2)n1)NCc1cccs1`: 2.64% (inactive).
Turning to `COc1ccccc1C(=O)OCc1c(F)cccc1Cl`, the inhibition is -0.9% (inactive).
Take `COc1ccc(C(=O)/C=C/Nc2ccc(NC(C)=O)cc2)cc1OC`: the inhibition was 0.63% (inactive).
Next, `CCOC(=O)c1ccc(N/C=C/C(=O)c2ccco2)cc1`: 76.7% (inactive); `CCOC(=O)c1ccc(N/C=C/C(=O)c2ccc(OC)cc2)cc1`: 77.2% (inactive); `COC(=O)c1ccc(N/C=C/C(=O)c2ccc(OC)c(OC)c2)cc1`: 36.6% (inactive).
In the case of `O=C(Nc1ccc(F)cc1F)c1cccnc1`, the inhibition was -2.1% (inactive).
`O=C(NCCCCNC(=O)c1ccc(Br)s1)c1ccc(Br)s1`: the inhibition is -1.39% (inactive).
As for `CCOc1ccc(NC(=O)c2ccccc2OCC(=O)c2ccccc2)cc1`, the inhibition is 4% (inactive).
As to `COc1ccccc1-c1nnc(SCC(=O)N2CCOCC2)n1-c1ccccc1`, the inhibition was 1.2% (inactive).
Turning to `COCCn1c(C)cc(C(=O)CSc2nc(C)nc3sc4c(c23)CCC4)c1C`, the inhibition was -2.28% (inactive).
For the molecule `O=C(NCC(=O)N1CCC(N2CCCCC2)CC1)C1CCCCC1`, the inhibition is -10.3% (inactive).
For the molecule `CC(C)(C)c1nnc2sc(SCC(=O)N3CCc4ccccc43)nn2c1=O`, the inhibition is 1.69% (inactive).
Then `CCS(=O)(=O)N1CCN(C2Cc3ccccc3C2)CC1`, with -4.5% (inactive); and `CCOC(=O)/C=C/C(=O)OCC(=O)Nc1ccc(OC)c(Cl)c1`, with 3.02% (inactive); and `Cc1cc(Cl)ccc1OCCCC(=O)NN`, with -1.79% (inactive).
Turning to `COc1ccc(NC(=O)COC(=O)/C=C/C(=O)OCC(=O)Nc2ccc(OC)c(Cl)c2)cc1Cl`, the inhibition was -1.96% (inactive).
As to `COc1ccc(NC(=O)COC(=O)CCCOc2ccc(Cl)cc2Cl)cc1`, the inhibition was 12.7% (inactive).
As for `COC(=O)CCC(=O)Nc1ccc(Cl)c(Cl)c1`, the inhibition was -2.69% (inactive).
As for `O=C(O)CCCC(=O)Nc1ccc(Cl)c(Cl)c1`, the inhibition was -7.53% (inactive).
`Cc1cc(Cl)ccc1OCCCC(N)=O`: the inhibition is -0.81% (inactive).
With `O=C(COC(=O)CCCOc1ccc(Cl)cc1Cl)Nc1cccc(Cl)c1`, the inhibition is 6.33% (inactive).
As for `COc1ccc(CNC(=O)CS(=O)Cc2nc(-c3ccccc3C)oc2C)cc1` (stereo unspecified), the inhibition is 7.5% (inactive).
As for `COc1ccc(/C=N/NC(=O)c2ccc(CN3c4cccc5cccc(c45)S3(=O)=O)cc2)cc1`, the inhibition is 0.99% (inactive).
For the molecule `CCOC(=O)c1sc(NC(=O)CCCCl)nc1C`, the inhibition was 6.92% (inactive).
With `CC(C)Cn1c(N)c(C(=O)COC(=O)C2CCCCC2)c(=O)n(C)c1=O`, the inhibition is -2.8% (inactive).
For the molecule `Cc1cc(NC(=O)COC(=O)c2ccc(S(=O)(=O)N3CCCC3)cc2)no1`, the inhibition was 5.16% (inactive).
For `CN(c1ccccc1C(=O)NC1CC2CCC1C2)S(=O)(=O)c1ccccc1` (stereo unspecified), the inhibition is 5.72% (inactive).
As to `CC1CCCC/C1=N\NC(=S)Nc1cccnc1` (stereo unspecified), the inhibition was -2.62% (inactive).
Then `COc1ccc(NC(=O)CN(C)CC(=O)Nc2ccccc2SC)cc1Cl`, with -0.42% (inactive).
In the case of `COc1ccccc1CNC(=O)CN(C)CC(=O)Nc1cccc(F)c1`, the inhibition is -0.48% (inactive).
Regarding `CCCCOc1ccc(C(C)NC(=O)C2CCCN(S(=O)(=O)CC)C2)cc1` (stereo unspecified), the inhibition was -2.95% (inactive).
Then `CCC(=NCCO)c1c(O)n(C2CCCCC2)c(=O)[nH]c1=O`, with 3.46% (inactive); and `CCOC(=O)c1cnc2ccc(C(=O)OC)cc2c1Nc1ccc(C(=O)O)cc1`, with -2.69% (inactive).
As to `CCOC(=O)c1cnc2ccc(C)cc2c1Nc1ccc(N2CCOCC2)cc1`, the inhibition was 0.42% (inactive).
Consider `O=C(O)c1cc(-n2cccc2)ccc1N1CCOCC1`, for which the inhibition is -4.7% (inactive).
Next, `COc1ccccc1NC(=S)NC1CCCCCC1`: -4.57% (inactive); `CN(C)/C=C(/C(=O)c1ccccc1)n1cncn1`: -12.5% (inactive); `Cc1nn(C)c(C)c1/C=C(/C(=O)C(C)(C)C)n1cncn1`: -5.89% (inactive).
With `Cn1cnc([N+](=O)[O-])c1Oc1ccc2ccccc2c1`, the inhibition is 13.9% (inactive).
For `CCS(=O)(=O)c1c([N+](=O)[O-])ncn1C`, the inhibition is 76.2% (inactive).
As for `Cc1cccc(Sc2c([N+](=O)[O-])ncn2C)c1`, the inhibition is 4.79% (inactive).
As to `Cn1cnc([N+](=O)[O-])c1Cl`, the inhibition is 0.19% (inactive).
Then `Cc1cccc(C(=O)N=c2c(C#N)cc3c(=O)n4cccc(C)c4nc3n2Cc2ccco2)c1`, with -8.85% (inactive); and `CCN(C(=O)COC(=O)c1cc(S(=O)(=O)Nc2c(C)n(C)n(-c3ccccc3)c2=O)ccc1Cl)C1CCCCC1`, with -3.86% (inactive).
Consider `Cc1cccc(NC(=O)CCOc2ccccc2)c1`, for which the inhibition was -1.8% (inactive).

As usually defined, the inhibition is the drop in the measured response relative to a control, in per cent.

For the origin of these results see PubChem BioAssay AID1626 (SRMLSC, 2009).
